Results filed as inconclusive are left out. Calls of active or inactive are those of the source. Rule for the calls: active = hit-call score of the fitted dose curve at least 0.9, where 1 is the maximum; inconclusive = response in the unintended direction; inactive = score below 0.9.
target: human Opioid Receptor Mu (Opiate Mu), OPRM1 (gene 4988) (UniProt P35372); test: NVS_GPCR_hOpiate_mu: NovaScreen (NVS) G Protein-Coupled Receptor Assay for human Opioid Receptor Mu (Opiate Mu) (AID 2283290);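 note: hits lower bound tracer signal versus DMSO meaning displacement of the ligand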
Sequence (P35372 whole entry, looked up): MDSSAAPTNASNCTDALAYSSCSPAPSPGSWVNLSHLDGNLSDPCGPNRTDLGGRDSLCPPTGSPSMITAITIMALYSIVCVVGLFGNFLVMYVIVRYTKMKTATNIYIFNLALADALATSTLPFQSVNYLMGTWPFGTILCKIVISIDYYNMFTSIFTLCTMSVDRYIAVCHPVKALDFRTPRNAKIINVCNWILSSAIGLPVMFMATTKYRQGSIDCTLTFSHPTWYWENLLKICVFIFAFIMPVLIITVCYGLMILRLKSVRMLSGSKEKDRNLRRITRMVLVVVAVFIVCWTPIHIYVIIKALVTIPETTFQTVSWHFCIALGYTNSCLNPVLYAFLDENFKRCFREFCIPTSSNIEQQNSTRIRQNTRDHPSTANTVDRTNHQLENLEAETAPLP
Description: NVS_GPCR_hOpiate_mu is a biochemical, single-readout assay that uses extracted gene-proteins from CHO in a cell-free assay. Measurements were taken 2.5 hours after chemical dosing in a 96-well plate.NVS_GPCR_hOpiate_mu is one of one assay component(s) measured or calculated from the NVS_GPCR_hOpiate_mu assay. It is designed to make measurements of radioligand binding, a form of binding reporter, as detected with scintillation counting signals by Filter-based radiodetection technology.Data from the assay component NVS_GPCR_hOpiate_mu was analyzed into 1 assay endpoint. This assay endpoint, NVS_GPCR_hOpiate_mu, was analyzed in the positive analysis fitting direction relative to DMSO as the negative control and baseline of activity. Using a type of binding reporter, loss-of-signal activity can be used to understand changes in the binding as they relate to the gene OPRM1. Furthermore, this assay endpoint can be referred to as a primary readout, because the performed assay has only produced 1 assay endpoint. To generalize the intended target to other relatable targets, this assay endpoint is annotated to the gpcr intended target family, where the subfamily is rhodopsin-like receptor.
Binding assays used specific radioligands (tritiated, iodinated) with non-radioactive competitive displacement ligands in agonist or antagonist protocols (as indicated) and various reference compounds and inhibitors to titrate specific binding to receptors and transporters. Most enzyme assays (CYPs, kinases, phosphatases, proteases, HDACs) used recombinant protein and specific substrates (fluorescence mostly, some colorimetric and radioactive) and inhibitors, followed by a biochemical separation of substrate and product. All assays for the biochemical HTS were initially run in duplicate at a single concentration (10 uM for CYP450 assays and 25 uM for all others). […] Each assay was run with positive and negative controls, and concurrent controls on every plate. The follow-up (secondary) screen tested active chemical-pairs in concentration series, as well as a few additional assays not tested in the primary screen, some selected negative inactives, and several cases re-run in the concentration series for confirmatory purposes.

Structure (SMILES)	outcome	AC50
CCCN(CCC)c1c([N+](=O)[O-])cc(C(C)C)cc1[N+](=O)[O-]	inactive	
O=c1ssc(Cl)c1Cl		0.885 µM (active)
OCC1CO1 (configuration not stated)	inactive	
CC1(C)CN=C(NN=C(/C=C/c2ccc(C(F)(F)F)cc2)/C=C/c2ccc(C(F)(F)F)cc2)NC1		6.5 µM (active)
N#Cc1c(-c2ccc(Cl)cc2)[nH]c(C(F)(F)F)c1Br	inactive	
c1cc2c3c(cccc3c1)CC2	inactive	
Nc1ccc2ccccc2c1	inactive	
CCCCN(CCCC)SN(C)C(=O)Oc1cccc2c1OC(C)(C)C2	inactive	
CCOP(=S)(OCC)SCS(=O)(=O)CC	inactive	
CCC(C)(C)c1ccc(O)cc1		6.43 µM (active)
Cc1ccc(O)cc1C	inactive	
CSC(C)(C)C=NO	inactive	

Reference: PubChem BioAssay (EPA / NIEHS)
